Screening results: PubChem, The Scripps Research Institute Molecular Screening Center
TEAD-YAP inh: TEAD-YAP interaction inhibition. HEK-TIYL cells, TEAD-Gal4/YAP UAS-luciferase luminescence. inhibition, % at 9.12 µM. 640,000 tested, 1.4% active. AID 1259422; in the data active means inhibition above about 32%
GPR151 ag: human GPR151 activation | Q8TDV0 | 650,000 tested, 1% active | PathHunter beta-arrestin GPR151 cells, luminescence | activation, % at 11.2 µM; in the data active means activation above about 4.9%
Target sequence (Q8TDV0 whole entry, looked up): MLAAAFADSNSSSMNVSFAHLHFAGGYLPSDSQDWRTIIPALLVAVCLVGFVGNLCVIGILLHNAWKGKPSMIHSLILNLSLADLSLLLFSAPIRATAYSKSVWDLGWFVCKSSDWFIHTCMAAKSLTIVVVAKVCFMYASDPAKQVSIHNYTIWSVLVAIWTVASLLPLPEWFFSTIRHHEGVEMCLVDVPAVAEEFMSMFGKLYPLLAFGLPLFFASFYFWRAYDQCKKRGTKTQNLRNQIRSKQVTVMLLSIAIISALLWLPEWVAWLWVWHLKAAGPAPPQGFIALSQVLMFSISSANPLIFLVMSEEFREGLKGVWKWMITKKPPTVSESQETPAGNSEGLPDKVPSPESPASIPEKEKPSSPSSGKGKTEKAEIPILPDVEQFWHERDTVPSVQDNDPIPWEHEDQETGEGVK
MITF primary: human MITF inhibition, primary screen | inhibition, % at 2.6 µM | AlphaScreen MITF homodimerization, bead proximity signal | O75030 | 650,000 tested, 0.91% active; in the data active means inhibition above about 50%
FBW7 act: human FBW7 E3 ligase activation, primary screen | Q969H0 | AlphaScreen FBW7–phospho-cyclin E peptide binding, activator screen | normalized activity (activation), % at 26.1 µM | 650,000 tested, 0.13% active | AID 1259310; in the data active means normalized activity above about 1.9%;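 further: purified mutant Fbw7 with reduced substrate affinity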
Large screens that a line does not name were inactive. In the library only some 3.5% were active in any assay of this set; here they are far more common.

O=C1CCCN1CCCNc1nc(NC2CC2)c2ncn(-c3ccsc3)c2n1	TEAD-YAP inh 34
C/C(=N\Nc1cccc2cccnc12)c1ccccc1	none
Nc1ccc2oc(-c3ccc(O)c(Br)c3)nc2c1	TEAD-YAP inh 59.0
O=S(=O)(c1ccc2ccccc2c1)N1CCCc2ccccc21	TEAD-YAP inh 55.1
CN(C)C(=O)CSc1nnc(-c2cccs2)n1C	none
CN=C(C)c1c(O)c2ccccc2oc1=O	none
Cc1ccc(C(=O)O/N=C(\N)c2ccccn2)c(C)c1	TEAD-YAP inh 90
COCC(=O)NCC1CCC2(CCN(Cc3cc(Cl)ccc3O)CC2)O1 (stereo unspecified)	none
COc1ccc(CCNC(=O)CSc2nc3ccc(Br)cc3c3nc4ccccc4n23)cc1OC	FBW7 act 1.9
CC(Cc1ccco1)NC(=O)Nc1cccs1 (stereo unspecified)	none
COc1cccc(-c2nc(-c3ccc([N+](=O)[O-])cc3)no2)c1	none
COc1ccc(OC)c(NS(=O)(=O)c2ccc(SC)cc2)c1	TEAD-YAP inh 52
NC(=O)c1ccc(Nc2nccc(-c3cccc(Nc4ccccc4)c3)n2)cc1	TEAD-YAP inh 46
COc1cccc(-c2nc3sc4c(c3c(=O)n2Cc2ccc(C(C)(C)C)cc2)CCCC4)c1	none
Cc1c(C(=O)Nc2cccc(F)c2)nnn1-c1ccccc1F	TEAD-YAP inh 43
CC1CCCN(c2ccc3nc4ccccc4c(=O)n3n2)C1 (stereo unspecified)	TEAD-YAP inh 71
COc1ccc(C)cc1S(=O)(=O)N1CCC(C(=O)Nc2ccc3c(c2)OCO3)CC1	none
CC(=O)Oc1ccc2cc(NC(=O)c3ccc(C)cc3)c(=O)oc2c1	TEAD-YAP inh 52
COc1ccc(-n2[nH]c(C)c(N=O)c2=O)cc1	TEAD-YAP inh 39.0
Cn1c(SCC(=O)Nc2ccc(C(=O)O)cc2)nnc1-c1ccncc1	none
c1ccc(Nc2nc(Nc3ccc4c(c3)OCO4)c3[nH]cnc3n2)cc1	none
CCCCCC(=O)NC(=S)Nc1ccc2[nH]c(=O)[nH]c2c1	none
O=CN1CCCN(C(=O)CCN2Cc3ccccc3OC(c3ccccc3F)C2)CC1 (stereo unspecified)	none
CCCCCNC(=O)C(=O)NCC1CCCN1S(=O)(=O)c1ccc(C)cc1 (stereo unspecified)	TEAD-YAP inh 49.1
CCC(=O)C(C#N)c1nnc(-c2ccccc2)s1 (stereo unspecified)	TEAD-YAP inh 37
Cc1ccc(Nc2nc(-c3cccnc3)cs2)c(C)c1	TEAD-YAP inh 48.6
CC(C)(C)C(=O)CSc1nc2cc(C(=O)N3CCC4(CC3)OCCO4)ccc2c(=O)n1Cc1ccc2c(c1)OCO2	none
COc1cccc(C(=O)Nc2nc(-c3ccccc3)cs2)c1OC	none
O=[N+]([O-])c1ccc2ncnc(Nc3ccc(F)cc3F)c2c1	TEAD-YAP inh 35
COC(=O)CN1C(c2cc(OC)c(OC)c(OC)c2)=Nc2ccc(Br)cc2C1c1ccccc1 (stereo unspecified)	none
COc1ccc(NCC(=O)n2nc(C)cc2C)cc1	none
CC1CCCN(c2cc(NCC(=O)O)c3c4c(onc24)-c2ccccc2C3=O)C1 (stereo unspecified)	TEAD-YAP inh 67, MITF primary 59
CCOC(=O)c1[nH]c2c(c1C)C(=O)CC(c1cc(OC)ccc1OC)C2 (stereo unspecified)	TEAD-YAP inh 44
Cc1cc(=O)oc2c1c(C)nn2-c1cc(Cl)cc(Cl)c1	none
Cc1ccn2cc(-c3ccc(S(=O)(=O)N(C)C)cc3)nc2c1	TEAD-YAP inh 48
O=C(Nc1sc2c(c1C(=O)N1CCCCC1)CCCCC2)c1ccccc1F	none
Nc1nc(Nc2ccc(-n3ccnc3)cc2)nc2c1ncn2-c1ccsc1	none
N#Cc1ccc(Oc2ccccc2NC(=O)c2ccc(Br)o2)cc1	none
COc1cccc(CC2(CO)CCN(C(=O)Cn3cnnn3)CC2)c1	none
Cc1cccc(Nc2cc(N3CCCCC3)c3noc4c3c2C(=O)c2ccccc2-4)c1	MITF primary 52
Cn1nccc1Nc1nc(NCCCN2CCCC2=O)c2ncn(-c3ccsc3)c2n1	none
O=c1/c(=C/c2ccc(O)c(O)c2)sc2nc3ccccc3n12	none
CCCNC(=O)c1ccc(S(=O)(=O)c2ccc(OC)cc2)c([N+](=O)[O-])c1	TEAD-YAP inh 36
Cc1cc(=O)c(OCc2ccc(F)cc2)cn1CC(=O)N1CCC(C)CC1	none
COc1ccc(/C=C2/N=C(c3ccc(Cl)c([N+](=O)[O-])c3)OC2=O)c(OC)c1	none
COCCCNc1nccn2c(-c3cccc(O)c3)cnc12	TEAD-YAP inh 51
CN1/C(=C/c2cccc[n+]2C)Sc2ccccc21	TEAD-YAP inh 70
CC1CCCCC1Nc1ccc([N+](=O)[O-])cc1C#N (stereo unspecified)	none
CS(=O)(=O)NC1CCC(Nc2cc(Nc3ccccc3C(N)=O)c(C(F)(F)F)cn2)CC1 (stereo unspecified)	TEAD-YAP inh 98
COc1ccccc1/C=C1/NC(=O)N(c2cccc(Cl)c2)C1=O	none
Cc1ccc(C(=O)c2sc3nc4c(cc3c2N)CCC4)c(C)c1	FBW7 act 2.0
O=C(c1ccc(Cl)cc1)c1conc1C(=O)c1cccs1	none
CCn1cc(C(=O)N2C[C@H](C(=O)OC)[C@@H](c3ccc(F)cc3)C2)cn1	none
CN(C)c1ccc(/C=C2/SC(=Nc3ccccc3Cl)NC2=O)cc1	TEAD-YAP inh 45.3
CC(=O)c1cccc(N(CC(=O)Nc2ccc(Br)c(C)c2)S(C)(=O)=O)c1	none
O=C(N/N=C\c1ccc([N+](=O)[O-])o1)c1ccccc1-n1cccc1	TEAD-YAP inh 49
O=C(/C=C/c1ccc(Cl)cc1Cl)Nc1ccccc1F	TEAD-YAP inh 47
c1ccc(Oc2cccc(CN3CCSCC3)c2)cc1	none
CC(C)(C)c1ccc(/C=N\NC(=O)c2ccccn2)cc1	TEAD-YAP inh 35
Cc1cc(C(=O)CSc2nc(N)cc(N)n2)c(C)n1CCC(C)C	none
Cc1cc(OCC(O)CNC(C)C)ccc1C(C)C (stereo unspecified)	TEAD-YAP inh 51
CCOC(=O)c1sc2ncnc(Nc3ccc(C)cc3Br)c2c1C	TEAD-YAP inh 59
Cc1ccc(CN2CCNC(=O)C2CC(=O)N2CCCN(Cc3cccs3)CC2)o1 (stereo unspecified)	none
Cc1ccc(C2C(C#N)=C(SCC(=O)Nc3cccc(C)c3C)NC3=C2C(=O)CCC3)o1 (stereo unspecified)	TEAD-YAP inh 64
COc1ccc(/C=C(/NC(=O)c2ccccc2Cl)C(=O)Nc2ccc([N+](=O)[O-])cc2)cc1	none
O=C1CN(C(=O)c2cc([N+](=O)[O-])ccc2Cl)c2ccccc2N1	TEAD-YAP inh 59
Nc1c(NCCN2CCCC2)c2ccccc2oc1=O	none
CCOC(=O)c1ccc(NC(=O)COC(=O)c2ccc(Cl)c(N)c2)cc1	none
Cc1ccc(Nc2nc(-c3c(C)nc4sccn34)cs2)c(C)c1	TEAD-YAP inh 50
CC(=O)c1cccc(Nc2nc(-c3ccc(C)cc3)nc3ccccc23)c1	none
CCOc1cccc(C2CC(c3cccc(OC)c3)=NC(C(C)C)N2)c1O (stereo unspecified)	TEAD-YAP inh 36
CC/C(C)=N/NC(=O)c1n[nH]c2c1CCC2	TEAD-YAP inh 43
N#Cc1c(NC(=O)CN2CCN(c3ccccc3O)CC2)sc2c1CCC2	none
